ELG1 DNA repair = blocks ELG1-dependent DNA repair in HEK293T cells; HEK293T ELG1-luciferase reporter, luminescence, 16 h; DNA damage induced by 5-fluorouridine; Potency, µM (top dose mostly 46.1 µM), usual class: inhibitors; actives 2.3% (n = 330,000); also: nearly all actives have a fitted effect of over 55% in size
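Step one: seed 2,000 cells per well. Step two: pin-transfer compound or DMSO alongside 5-fluorouridine. Step three: incubate 16 hr, 37 °C, 5% CO2. Step four: add ONE-Glo, wait 30 min, read luminescence.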
RORg inh = inhibitors of mouse ROR gamma transcriptional activity; Potency, µM (doses to about 53.6 µM), actives largely listed as inhibitors; AID 2551; Drosophila S2 Gal4-RORgamma UAS-luciferase reporter, 20 h; P51450; actives 5.4% (n = 310,000); also: nearly all actives have a fitted effect of over 60% in size
Target sequence (P51450 whole entry, looked up, the tested form may be a part): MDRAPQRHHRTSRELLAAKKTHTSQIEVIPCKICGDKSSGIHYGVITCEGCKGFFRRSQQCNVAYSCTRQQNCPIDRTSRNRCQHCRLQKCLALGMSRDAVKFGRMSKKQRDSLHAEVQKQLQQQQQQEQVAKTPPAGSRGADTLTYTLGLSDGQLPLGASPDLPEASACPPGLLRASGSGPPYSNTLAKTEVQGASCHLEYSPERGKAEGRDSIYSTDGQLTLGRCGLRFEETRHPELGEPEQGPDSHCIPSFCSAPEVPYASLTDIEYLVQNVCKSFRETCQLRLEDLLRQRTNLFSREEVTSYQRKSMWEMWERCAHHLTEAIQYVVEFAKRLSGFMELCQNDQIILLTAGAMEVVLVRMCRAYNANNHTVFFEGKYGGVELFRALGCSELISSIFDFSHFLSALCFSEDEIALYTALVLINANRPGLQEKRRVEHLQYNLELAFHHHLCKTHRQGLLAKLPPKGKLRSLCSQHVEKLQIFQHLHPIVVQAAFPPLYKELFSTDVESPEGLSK
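Stable Schneider cell line, Gal4 DNA-binding domain fused to ROR gamma, UAS-luciferase. Cmpd 1 hr RT → CuSO4 700 uM final → 20 hr RT → luciferase reagent 10 min → luminescence.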
VP16 counter = Gal4-VP16 reporter inhibition counter-screen; Drosophila S2 Gal4-VP16 UAS-luciferase, luminescence, 20 h; Potency, µM (highest dose often 53.6 µM), usual class: inhibitors; actives 3.5% (n = 310,000);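 also: Gal4-VP16 expression switched on by copper sulfate through the metallothionein promoter; nearly all actives have a fitted effect of over 50% in size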
Coupling enz = inhibits coupling enzyme system, counter-screen for aldolase hits. activity change, negative = inhibition, % at 58.2 µM, hits read low. AID 2472. actives 0.67% (n = 290,000). coupling enzyme system counterscreen, AmpLite Red fluorescence; in the data active = activity change below about -30%
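Coupling enzymes only (glyceraldehyde-3-phosphate) + compound, at 57.5 uM final, 10 min RT; add substrate/coupling/AmpLite Red mix, 20 min RT; fluorescence ex 525/em 598 nm. Actives flag coupling-system interference.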
TSHR antag = human thyrotropin receptor antagonism. P16473. TSHR-expressing cells, TSH-stimulated cAMP HTRF, 2 h; hits give low values. activity change, negative = inhibition, % at 11.5 µM. actives 0.2% (n = 330,000);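 active = activity change below a set negative limit, meaning inhibition stronger than a set level, cut at about -70% in these data; inconclusive = activity change between two set negative limits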
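TSHR-expressing cells were treated with compounds, then stimulated with TSH at EC80 (4nM final) for 2 hours at 37 deg C. Cellular cAMP was measured by HTRF competition between lysate cAMP and cAMP-d2 for a cryptate-labelled anti-cAMP antibody.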
CASP1 redox cat = caspase-1 inhibition with catalase present. shares compounds with Coupling enz. caspase-1 Ac-WEHD-AFC fluorescence rate, catalase buffer. Potency, µM (titrated, usually from 57.5 µM), usual class: inhibitors. 30 tested, under 10 active; active = well fitted inhibition curve with a large enough effect in the main read-out, with a control signal flat; inconclusive = small, poorly fitted or top-dose-only effect, or a change in a side signal; inactive = no such curve, though single readings can be large or run the other way
Target sequence (P29466 120-297 limits assumed): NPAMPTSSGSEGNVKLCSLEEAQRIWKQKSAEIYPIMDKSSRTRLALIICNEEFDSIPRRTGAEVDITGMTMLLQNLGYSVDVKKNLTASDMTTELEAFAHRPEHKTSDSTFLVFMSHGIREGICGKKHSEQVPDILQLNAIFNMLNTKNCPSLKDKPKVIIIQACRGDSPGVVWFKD
Target sequence (P29466 317-404 limits assumed): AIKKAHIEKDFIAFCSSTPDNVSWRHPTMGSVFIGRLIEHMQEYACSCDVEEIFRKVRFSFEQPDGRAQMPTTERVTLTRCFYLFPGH
CASP1 inh CRC = blocks human caspase-1 activity in concentration-response; AID 896; shares compounds with Coupling enz; actives 20% (n = 60); Potency, µM (series often up to 57.5 µM), actives largely listed as inhibitors; purified caspase-1, fluorogenic substrate cleavage; active = well fitted inhibition curve with a large enough effect in the main read-out, with a control signal flat; inconclusive = small, poorly fitted or top-dose-only effect, or a change in a side signal; inactive = no such curve, though single readings can be large or run the other way
CASP7 inh CRC = confirmation of allosteric or competitive inhibitors of human caspase-7. Potency, µM (highest dose often 57.5 µM), usual class: inhibitors. shares compounds with Coupling enz. recombinant caspase-7, fluorogenic substrate cleavage. 60 tested, under 10 active; active = well fitted inhibition curve with a large enough effect in the main read-out, with a control signal flat, not every such curve was filed as active; inconclusive = small, poorly fitted or top-dose-only effect, or a change in a side signal; inactive = no such curve, though single readings can be large or run the other way
Casp7 cysteine = inhibits caspase-7 in cysteine buffer, redox counter-screen. shares compounds with Coupling enz. Potency, µM (doses to about 57.5 µM), usual class: inhibitors. caspase-7 enzyme with cysteine, fluorogenic substrate, redox counterscreen. 60 tested, under 10 active; active = well fitted inhibition curve with a large enough effect in the main read-out, with a control signal flat; inconclusive = small, poorly fitted or top-dose-only effect, or a change in a side signal; inactive = no such curve, though single readings can be large or run the other way
CASP7 redox cat = caspase-7 inhibition with catalase present | shares compounds with Coupling enz | Caspase-7 Ac-DEVD-AFC fluorescence rate, catalase buffer | Potency, µM (series often up to 57.5 µM), actives largely listed as inhibitors | 30 tested, under 10 active; active = well fitted inhibition curve with a large enough effect in the main read-out, with a control signal flat; inconclusive = small, poorly fitted or top-dose-only effect, or a change in a side signal; inactive = no such curve, though single readings can be large or run the other way
CASP1 redox cys = caspase-1 inhibition with cysteine present | shares compounds with Coupling enz | Potency, µM (series often up to 57.5 µM), hits mostly inhibitors | 60 tested, under 10 active | AID 929 | recombinant caspase-1, fluorogenic substrate, cysteine buffer; active = well fitted inhibition curve with a large enough effect in the main read-out, with a control signal flat; inconclusive = small, poorly fitted or top-dose-only effect, or a change in a side signal; inactive = no such curve, though single readings can be large or run the other way
ELG1 FLuc counter = luciferase inhibition in cell-free luciferin readout for ELG1 hits; shares compounds with ELG1 DNA repair; cell-free firefly luciferase luminescence counter-screen, ViewLux; Potency, µM (highest dose often 46.1 µM), usual class: inhibitors; AID 624247; actives 3% (n = 350)
ELG1 Luc conf = confirmation of human ELG1-dependent DNA repair inhibitors; shares compounds with ELG1 DNA repair; HEK293T ELG1-luciferase levels, luminescence; cells co-treated with 5-fluorouridine; Potency, µM (series often up to 46.1 µM), hits mostly inhibitors; actives 68% (n = 670); AID 624248; also: nearly all actives have a fitted effect of over 55% in size
ELG1 MMS Luc = inhibits ELG1-dependent repair under MMS stimulation in HEK293T cells. actives 53% (n = 670). HEK293T luciferase-tagged ELG1 level, MMS stimulated. shares compounds with ELG1 DNA repair. Potency, µM (doses to about 46.1 µM), actives largely listed as inhibitors; also: nearly all actives have a fitted effect of over 60% in size
ELG1 5FU viab = confirmation of ELG1 repair inhibitors: viability with 5FU. shares compounds with ELG1 DNA repair. cell viability with 5-FU, ELG1-dependent repair. Potency, µM (doses to about 46.1 µM), most hits filed as cytotoxic. 670 tested, under 10 active. AID 624250;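 also: ELG1-luc HEK293T cells cotreated with 5-fluorouridine at 10 µM final; viability measured 16 h after compound addition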
ELG1 MMS cell = confirmation of ELG1 repair inhibitors: viability with MMS. shares compounds with ELG1 DNA repair. Cell viability with MMS, ELG1-dependent DNA repair. Potency, µM (series often up to 46.1 µM), actives largely listed as cytotoxic. actives 33% (n = 670). AID 624251;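 also: ELG1-luc HEK293T cells co-treated with 10 µM MMS; viability read 16 h after compound addition; nearly all actives have a fitted effect of over 60% in size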
Cell viab unstim = unstimulated viability counter-screen for ELG1 repair hits | shares compounds with ELG1 DNA repair | cell viability counter-screen, unstimulated, luminescence | Potency, µM (titrated, usually from 45.9 µM), most hits filed as cytotoxic | actives 8% (n = 900) | AID 624252;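 also: compound exposure lasted 16 hours before reading; nearly all actives have a fitted effect of over 55% in size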
FLuc enzyme = inhibits purified firefly luciferase, counter-screen for ELG1 hits | Potency, µM (titrated, usually from 57.5 µM), most hits filed as inhibitors | shares compounds with ELG1 DNA repair | purified firefly luciferase, luminescence counter-screen | AID 624253 | actives 10% (n = 350)
Each line names hits and unclear results; the compound was inactive in the other large screens (follow-up assays come after a bar, where shown). In the library only some 8% were active in any assay of this set; here they are far more common. Unless noted, calls follow the shape of the dose curve; as a rule, active = well fitted curve in the direction sought with a large enough effect; inconclusive = small, poorly fitted or top-dose-only effect, or another doubt; inactive = no such curve, though single readings can be large; an effect the other way counts as inactive or inconclusive.

Cc1ccc(N(CC(=O)NCc2ccco2)C(=O)CNS(=O)(=O)c2ccccc2)c(C)c1	none
CCC(C)NC(=O)c1ccc2c(c1)S(=O)(=O)c1ccccc1C2=O (stereo unspecified)	ELG1 DNA repair inconclusive, VP16 counter inconclusive (no result: Coupling enz)
CN(C)CCn1c(=S)[nH]c2ncccc2c1=O	ELG1 DNA repair inconclusive
O=C(CN(c1ccccc1)S(=O)(=O)c1ccccc1[N+](=O)[O-])Nc1cccnc1	none
COc1cc(/C=C(\C#N)C(=O)Nc2cccc(C(=O)O)c2)ccc1OCc1ccc(Cl)cc1	ELG1 DNA repair inconclusive | ELG1 FLuc counter inactive | Cell viab unstim inactive | FLuc enzyme 16µM
CCn1c(Cc2c(C)[nH]c3ccccc23)n[nH]c1=S	none
CC(=O)NC12CC3CC(C1)CC(C(=O)OCC(=O)c1cc(C)n(C)c1C)(C3)C2	ELG1 DNA repair inconclusive (no result: RORg inh, VP16 counter, Coupling enz) | Cell viab unstim inactive
CN(C)c1ccc(/C=C2\CCc3ccccc32)cc1	none (no result: ELG1 DNA repair, RORg inh, VP16 counter, Coupling enz, TSHR antag) | Cell viab unstim inactive
CCOC(=O)c1n[nH]c2ccccc12	none
NC(=S)N/N=C\c1c2ccccc2cc2ccccc12	ELG1 DNA repair inconclusive, VP16 counter inconclusive
Cc1ccc(/C=C2/NC(=O)N(Cc3ccccc3)C2=O)s1	ELG1 DNA repair inconclusive
COc1ccccc1/C=C(\NC(=O)c1ccc(OC)c(OC)c1)C(=O)Nc1cc([N+](=O)[O-])ccc1C	ELG1 DNA repair 0.65µM | ELG1 FLuc counter inactive | ELG1 Luc conf 1.6µM | ELG1 MMS Luc inconclusive | ELG1 5FU viab inconclusive | ELG1 MMS cell inconclusive | Cell viab unstim inactive | FLuc enzyme inactive
O=[N+]([O-])c1ccccc1Nc1c2ccccc2nc2ccccc12	VP16 counter inconclusive
Cn1c(=O)c2c(ncn2CC(=O)OCCCC(=O)c2ccc(Br)cc2)n(C)c1=O	ELG1 DNA repair inconclusive (no result: RORg inh, VP16 counter, Coupling enz) | ELG1 FLuc counter inactive | ELG1 Luc conf inconclusive | ELG1 MMS Luc 2.5µM | ELG1 5FU viab inactive | ELG1 MMS cell 2.2µM | Cell viab unstim inconclusive | FLuc enzyme inactive
c1ccc(CCc2cn(C[C@H]3CC[C@@H]([C@@H]4CC[C@H](Cn5cc(CCc6ccccc6)nn5)O4)O3)nn2)cc1	ELG1 DNA repair inconclusive
CCCC[C@@H](C=O)NC(=O)[C@H](CC(C)C)NC(=O)[C@H](CC(C)C)NC(C)=O	RORg inh inconclusive (no result: ELG1 DNA repair, TSHR antag)
COC(=O)c1cc(Sc2c(Cl)cccc2Cl)ccn1	RORg inh inconclusive
CC(=O)N(C)c1ccc(/C=C2\C=Cc3ccccc32)cc1	none (no result: ELG1 DNA repair, RORg inh, VP16 counter, Coupling enz, TSHR antag) | ELG1 FLuc counter inactive | Cell viab unstim inconclusive | FLuc enzyme 0.23µM
Nc1ccc(C#Cc2ccccc2)cc1	ELG1 DNA repair inconclusive
Cc1cc(NC(=O)Cc2ccccc2)c2ccccc2n1	ELG1 DNA repair inconclusive, RORg inh inconclusive, VP16 counter 3.2µM | ELG1 Luc conf inconclusive | ELG1 MMS Luc 2µM | ELG1 5FU viab inactive | ELG1 MMS cell 2.5µM | Cell viab unstim inconclusive
O=C1NC(=S)N/C1=C\c1cccc([N+](=O)[O-])c1	none
O=C1C(Cl)=C(NCCN2CCOCC2)C(=O)c2ncccc21	RORg inh 4.5µM, VP16 counter 2.8µM (no result: ELG1 DNA repair, TSHR antag) | CASP1 inh CRC 2.5µM | CASP7 inh CRC inconclusive | Casp7 cysteine inactive | CASP1 redox cys inactive
COc1ccc(C2CC(=O)N3CN(c4ccc(C)c(Cl)c4)CSC3=C2C#N)cc1OC (stereo unspecified)	Coupling enz -38 | CASP1 redox cat inactive | CASP1 inh CRC inactive | CASP7 inh CRC inactive | Casp7 cysteine inactive | CASP7 redox cat inactive | CASP1 redox cys inactive
Cc1cc(C(=O)COC(=O)C23CC4CC(CC(O)(C4)C2)C3)c(C)n1C	ELG1 DNA repair inconclusive (no result: RORg inh, VP16 counter, Coupling enz) | Cell viab unstim inactive
CCN(CC)C(=O)c1sc(NC(=O)c2cccnc2)c(C(=O)OC)c1C	ELG1 DNA repair 2.6µM | ELG1 Luc conf 3.1µM | ELG1 MMS Luc inactive | ELG1 5FU viab inconclusive | ELG1 MMS cell inactive | Cell viab unstim inconclusive
CCc1nc2ccccc2n1Cc1ccc(F)cc1	RORg inh inconclusive

High-throughput results: PubChem, National Center for Advancing Translational Sciences (NCATS)
